These results are taken from PubChem BioAssay (NCATS).

Active and inactive are the calls of the source. The rule behind the calls is not given here.
Potency is the fitted concentration of half-maximal effect.

In the assay the test system is HIV-1 nucleocapsid protein NCp7 (binding to TG oligonucleotide). Put plainly: HIV Nucleocapsid (AID 346).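 Note: potency is for inhibitors that block NC binding and lower polarization.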 The conditions noted are these: HIV-1 NC / fluorescein-TGTGTGTG probe, fluorescence polarization. A digest of the protocol: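 HIV-1 NC (100 nM) binding to fluorescein-labelled ssDNA TG4xF (10 nM) in Hepes pH 7.5, 250mM NaCl, 1uM ZnCl2, TCEP and 2-mercaptoethanol; compounds pin-transferred, 1 hr room temperature, fluorescence polarization read on CCD imager.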
On the technique in general: Fluorescence polarisation rises when a labelled molecule tumbles more slowly, as on binding a larger partner.
As to `COc1cccc(Cn2c(=O)c(-c3cc(F)cc(F)c3)nc3cnc(N4CCOCC4)nc32)c1`, the Potency is > 20 µM (inactive).
For the compound `O=c1c(-c2ccc(Cl)cc2)nc2cnc(N3CCNCC3)nc2n1CCc1ccccc1`, the Potency is > 20 µM (inactive).
Consider `COC(=O)N1CCC2(CC1)CCN(c1cccc(-c3ccccc3)c1)CC2`, for which the Potency is > 20 µM (inactive).
The result for `Cc1nc2cnc(Oc3cccc(Cl)c3)nc2n(CCC#N)c1=O` reads > 20 µM (inactive); that for `COCCNc1ccnc(-c2ccccc2CN(C)C)n1`, > 20 µM (inactive).
The result for `c1ccc(Nc2nc(-c3ccoc3)nc3ccccc23)cc1` reads > 20 µM (inactive); that for `O=c1c(-c2ccc(F)cc2)nc2cncnc2n1C1CC1`, > 20 µM (inactive); that for `COc1ccc(-n2c(=O)c(C)nc3cnc(OC)nc32)cc1`, > 20 µM (inactive).
The result for `O=C(c1ccco1)N1CCC2(CCN(Cc3cc(C(F)(F)F)cc(C(F)(F)F)c3)CC2)CC1` reads > 20 µM (inactive); that for `CCNc1ncc2nc(CCc3ccccc3)c(=O)n(Cc3ccc(F)cc3)c2n1`, > 4 µM (inactive); that for `COc1ccc(CNc2ccnc(-c3c(C)noc3C)n2)c(OC)c1`, > 20 µM (inactive).
Regarding `O=C(Oc1ccccc1)N1CCC[C@@]2(CCN(c3ncccn3)C2)C1`, the Potency is > 20 µM (inactive).
`CS(=O)(=O)Nc1cccc(-c2nccc(NCc3cccs3)n2)c1`: the Potency was > 20 µM (inactive).
`COc1cccc(-c2nc(NCCNC(C)=O)c3ccccc3n2)c1`: the Potency is > 20 µM (inactive).
As for `Cc1cccc(CNc2nc(-c3ccc4c(c3)OCO4)nc3ccccc23)c1`, the Potency was > 20 µM (inactive).
